PubChem BioAssay (NCI)
Compounds without any hit were thinned out: in the full panel of roughly 83,000, 20% have a hit.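 How to read the values: 0–100, growth inhibition (40 = 60% inhibited); 0, no net growth; -100 to 0, cell death (-40 = 40% of starting cells died; -100 = all dead).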 A number with no mark means an inactive call. The source made the active and inactive calls. How the source made its calls: active means growth percent below 10; inactive means the rest.

What follows are compounds tested on MCF7 breast (assay: NCI-60 one-dose screen, 48 h (100 = growth as untreated, 0 = no growth, -100 = all killed)). Details: 10 µM.

SMILES	growth
O=C(Nc1cccc(C(F)(F)F)c1)c1cncc(C#Cc2cnc3cccnn23)c1	8.36% (active)
CCOc1ccc(/C=N/NC(=O)Cn2nc(Cc3ccccc3)c3onc(C)c3c2=O)cc1	28.3%
COc1cc(/C=C/C(=O)c2ccc(C(F)(F)F)cc2)ccc1Oc1nc(Nc2ccc(F)cc2)nc(N(C)C)n1	30.8%
CC(=O)c1cc(C(=O)N2c3ccccc3Sc3ccccc32)n2ccc(C)cc12	26.5%
CC1(C)CC[C@]2(C(=O)N3CCOCC3)CC[C@]3(C)C(=CC[C@@H]4[C@@]5(C)CC[C@H](NCO)C(C)(C)[C@@H]5CC[C@]43C)[C@H]2C1	-80.3% (active)
COC[C@@H](CC(C)C)N=C1NC(=O)/C(=C/c2ccc3ncsc3c2)N1	-17.7% (active)
CN1CCN(Cc2ccc(C(=O)Nc3cccc(Nc4ccc5c(O)cccc5n4)c3)cc2C(F)(F)F)CC1	-67.1% (active)
O=C(Nc1nc2ccc([N+](=O)[O-])cc2s1)Nc1ccccc1I	-13.9% (active)
CN1CCCN(Cc2ccc(C(=O)Nc3cccc(Nc4ccc5cc(O)ccc5n4)c3)cc2C(F)(F)F)CC1	-22.8% (active)
COc1ccc(N2N=C(c3ccc4c(c3)OCCO4)CC2c2cccc(NC(=O)CCCNS(=O)(=O)c3ccc(F)cc3)c2)cc1 (configuration not stated)	60.7%
CC(=O)Nc1ccc(-n2cnc3cc(-c4ccc(O)cc4)ccc32)cc1F	26.3%
O=C1NC(=NC2CCCCCC2)N/C1=C\c1ccc2ncoc2c1	13%
COC1=C[C@@]23CCC(=O)N2CCc2cc4c(cc2[C@H]3[C@H]1OC(=O)C(C)(C)O)OCO4	92.7%
CCN1CCN(Cc2ccc(C(=O)Nc3cccc(-c4cn(-c5ccc6oc(=O)ccc6c5)nn4)c3)cc2C(F)(F)F)CC1	-100% (active)
CN1C(=O)N(C)C2SC(N/N=C/c3cccs3)=NC21 (configuration not stated)	13.3%
CC(=O)Nc1ccc(-c2cn(-c3cccc(C(=O)Nc4cc(CN5CCOCC5)cc(C(F)(F)F)c4)c3)nn2)cn1	-84% (active)
Cc1cc(C)cc(Oc2cccc(-c3c(C)nnn3C3CCN(CCN(C)C)CC3)n2)c1	6.99% (active)
CC1=C(c2cc(-c3ccc(Cl)cc3)c(C#N)c(N)n2)C(c2ccccc2)NC(=S)N1 (configuration not stated)	31.6%
Cc1ccc(-c2nc3ccc(C(=O)N=Nc4c(O)[nH]c5ccc(Br)cc45)cc3[nH]2)cc1	21.7%

SMILES	growth
O=C(Nc1ccc(I)cc1F)c1cc(-c2ccc(F)cc2F)ccc1O	-12.8% (active)
CN1CCc2c(sc3ncnc(N/N=C/c4ccc5ccccc5c4)c23)C1	20.7%
COc1cc2c3c(n(CCCN4CCOCC4)c(=O)c2cc1OC)-c1nc2c(cc1C3=O)OCO2	14%
Cn1c(O)c(N=Nc2nc(-c3cc4ccccc4oc3=O)cs2)c2cc(Br)ccc21	77.4%
COc1ccc(CCN2C(=O)/C(=C/c3csc(C#N)n3)SC2=S)cc1OC	-15.9% (active)
COc1ccc2c3nc4cc(C)c(C)cc4nc3n(CCN(C)C)c2c1	-16.6% (active)
C=C1CCC2C3(C)COC(c4c(F)cccc4F)OC3CCC2(C)C1CC(O)C1=CCOC1=O (configuration not stated)	19%
Cc1cccc2cc(-c3cc(-c4ccccc4)nc(=S)[nH]3)c(Cl)nc12	68.3%
COc1ccc(/C=C/C(=O)c2ccc(N3CCN(C)CC3)cc2)c(C(F)(F)F)c1	-54.1% (active)
Cc1cccc(NC(=O)CSc2nc3ccc(F)cc3c(=O)n2-c2ccc(Cl)cc2)c1C	69.5%
CC1(c2ccccc2)NC(=O)N(CC(=O)Nc2ccc(C(=O)/C=C/C=C/c3ccccc3)cc2)C1=O (configuration not stated)	3.54% (active)
CCOP(=O)(OCC)O[C@H]1CC[C@]2(C)[C@H]3CC[C@@H]4[C@@H]([C@](C)(O)CCC=C(C)C)CC[C@@]4(C)[C@]3(C)CC[C@H]2C1(C)C	-0.325% (active)
COc1cccc(-c2ccnc(/N=C(\N)Nc3ccc(S(=O)(=O)Nc4nc(C)cc(C)n4)cc3)n2)c1	75.9%
COc1ccc2[nH]c(=O)c(CSc3cccc(N)c3)cc2c1	31%
C/C(=N\N=C\c1ccc(Cl)c([N+](=O)[O-])c1)c1ccc2c(c1)Nc1ccccc1S2	6.3% (active)
COc1cc(-c2nc3cc(Cl)c(Cl)cc3[nH]2)ccc1OCc1nnc(-c2ccc(Br)cc2)o1	5.68% (active)
O/N=C(\CSc1nnc(-c2c[nH]c3ccccc23)n1-c1ccccc1)c1ccc(Cl)cc1	3.27% (active)
CCOc1ccc(Nc2nc3ccccc3nc2Nc2ccc(OCC)cc2)cc1	32.9%
